Experimental data as given in the supplement of paper PMC7156485.
± gives the standard deviation of the averaged measurements.

Test system: TDF
Assay: cell number relative to DMSO (% of DMSO); higher = more cells (less growth inhibition / toxicity)
Conditions: concentration: 10 µM; 24 h
Outline: (§1)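 After 24 h at 37 °C with compounds at 10 µM, in triplicate, HCC1569 and TDF cells were fixed with 3.7% formaldehyde. Immunostaining used a rabbit anti-H1.0 antibody and an AlexaFluor 647 secondary, with DAPI, and six fields per well were imaged at ×10. H1.0 nuclear intensity or cell number is presented as percent of the plate control, from the median of replicates, with HCC1569 values smoothed for positional effects.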
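For H1.0 immunofluorescence intensity relative to DMSO in this document: TDF is a line of transformed human dermal fibroblasts of mesenchymal origin.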
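For cell number relative to DMSO in this document: TDF denotes transformed human dermal fibroblasts of mesenchymal origin.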

| SMILES | cell number |
| --- | --- |
| CCCCC=CCCCCCCCC(=O)O [9(E)-Tetradecenoic acid] | 106 |
| Cn1c(=O)c2c(ncn2Cc2ccc(C(C)(C)C)cc2)n(C)c1=O | 71.4 |
| C=CCc1ccccc1OCC(O)CNC(C)C.Cl (stereo not drawn) [Alprenolol hydrochloride] | 91 |
| COc1ccc(-c2ccc(N)[n+](CCCC(=O)O)n2)cc1.[Br-] | 97.9 |
| CN(C)C(=S)NN=C(c1ccccn1)c1ccccn1 [(Z)-di(2-pyridinyl)methanone N,N-dimethylthiosemicarbazone] | 52.4 |
| O=C(NCCN1CCC(n2c(=O)[nH]c3cc(Cl)ccc32)CC1)c1ccc(F)cc1 | 98 |
| O=S(=O)(c1cccc2cnccc12)N1CCCNCC1 | 102 |
| Brc1c(NC2=NCCN2)ccc2nccnc12 | 102 |
| CC(C)(C)n1nc(-c2ccc(Cl)cc2)c2c(N)ncnc21 | 107 |
| CCCCCCCCCCCCCCCCCCCCC(=O)O [Heneicosanoic acid] | 95.5 |
| CN1C(CC(=O)c2ccccc2)CCCC1CC(O)c1ccccc1.Cl (stereo not drawn) | 90.9 |
| Cc1ccc(C(=CCN2CCCC2)c2ccccn2)cc1.Cl [Trans-triprolidine.HCl] | 95.5 |
| COc1cc2c(Nc3ccc(Br)cc3F)ncnc2cc1OCC1CCN(C)CC1 [Vandetanib] | 65.4 |
| Cn1c(=O)c(-c2c(Cl)cccc2Cl)cc2cnc(Nc3ccc(N4CCOCC4)cc3)nc21 | 21.9 |
| CC(=O)OCC(=O)NCCCOc1cccc(CN2CCCCC2)c1.Cl [Roxatidine acetate.HCl] | 95.7 |
| O=C(NCCO)c1cc(C(=O)NCCO)cc(C(=O)NCCO)c1 | 104 |
| CC(=O)C1(O)CCC2C3CCC4=CC(=O)CCC4(C)C3CCC21C (stereo not drawn) [17alpha-hydroxyprogesterone] | 98.3 |
| CC(COc1ccccc1)N(CCCl)Cc1ccccc1.Cl (stereo not drawn) [Phenoxybenzamine.HCl] | 103 |
| CCCCCCCCC=CCCCCCCCCCCCCC(=O)O [14(Z)-Tricosenoic acid] | 106 |
| Cl.c1ccc2c(c1)CCCC2C1=NCCN1 (stereo not drawn) [Tetrahydrozoline hydrochloride] | 98.1 |

| SMILES | cell number |
| --- | --- |
| Nc1ccn(C2CCC(CO)O2)c(=O)n1 (stereo not drawn) [2',3'-dideoxycytidine] | 102 |
| CCN(CC)CC#CCOC(=O)C(O)(c1ccccc1)C1CCCCC1.Cl (stereo not drawn) [Oxybutynin Chloride] | 101 |
| CCN(CC)CCOc1ccc(C(=C(Cl)c2ccccc2)c2ccccc2)cc1 [Clomiphene] | 88.3 |
| NCC(O)c1ccc(O)c(O)c1.O=C(O)C(O)C(O)C(=O)O (stereo not drawn) [L(-)-Norepinephrine bitartrate] | 106 |
| Fc1ccc(-c2nc3n(c2-c2ccncc2)CCS3)cc1 | 108 |
| Cc1ccc(OCCSc2ncccn2)c(Br)c1 [2-{[2-(2-bromo-4-methylphenoxy)ethyl]sulfanyl}pyrimidine] | 105 |
| COc1ccccc1N1CCN(CCCNc2c(C)c(=O)n(C)c(=O)n2C)CC1 [Urapidil, 5-Methyl-] | 121 |
| CCOC(=O)CCNc1cc(N2CCc3ccccc3CC2)nc(-c2ccccn2)n1 | 20.8 |
| CCCCCCCCC=CCCCCCCCCCCCC(=O)O [13(Z)-Docosenoic acid] | 108 |
| O=c1cc(-c2cccc3c2Sc2ccccc2S3)oc(N2CCOCC2)c1 [ATM Kinase Inhibitor] | 109 |
| O=C1c2c(O)ccc(O)c2C(=O)c2c(NCCNCCO)ccc(NCCNCCO)c21 [Mitoxantrone] | 3.71 ± 2.7 |
| CC1(C)OC2CC(=O)OCC23C1CC(=O)C1(C)C3CCC2(C)C(c3ccoc3)OC(=O)C3OC321 (stereo not drawn) [Limonin] | 104 |
| CCCCCCCCCCCCCCCC(O)C(N)CO (racemic) [DL-Dihydrosphingosine] | 101 |
| CCCNCC(O)COc1ccccc1C(=O)CCc1ccccc1 (stereo not drawn) [Propafenone] | 101 |
| O=C1NCN(c2ccccc2)C12CCN(CCCC(c1ccc(F)cc1)c1ccc(F)cc1)CC2 [Fluspirilene] | 87.1 ± 7.5 |
| CC(C)Cn1cnc2c(N)nc3ccccc3c21 [Imiquimod] | 93.4 |
| Cl.Cl.O=S(=O)(NCCNCC=Cc1ccc(Br)cc1)c1cccc2cnccc12 [H-89, Dihydrochloride] | 110 |
| CC1=NN(c2ccccc2)C(=O)C1 | 111 |
| COc1cc(C(=O)OC2CC(C)=CCCC(C)=CC(O)C2C(C)C)ccc1O (stereo not drawn) [Tschimganidin] | 101 |

Test system: TDF
Assay: H1.0 immunofluorescence intensity relative to DMSO (% of DMSO); higher = stronger H1.0 induction, active = 120 or more
Conditions: concentration: 10 µM; 24 h
Outline: as §1

| SMILES | H1.0 immunofluorescence intensity |
| --- | --- |
| CCCCC=CCCCCCCCC(=O)O [9(E)-Tetradecenoic acid] | 98.8 (inactive) |
| Cn1c(=O)c2c(ncn2Cc2ccc(C(C)(C)C)cc2)n(C)c1=O | 106 (inactive) |
| C=CCc1ccccc1OCC(O)CNC(C)C.Cl (stereo not drawn) [Alprenolol hydrochloride] | 103 (inactive) |
| COc1ccc(-c2ccc(N)[n+](CCCC(=O)O)n2)cc1.[Br-] | 96.2 (inactive) |
| CN(C)C(=S)NN=C(c1ccccn1)c1ccccn1 [(Z)-di(2-pyridinyl)methanone N,N-dimethylthiosemicarbazone] | 107 (inactive) |
| O=C(NCCN1CCC(n2c(=O)[nH]c3cc(Cl)ccc32)CC1)c1ccc(F)cc1 | 96.6 (inactive) |
| O=S(=O)(c1cccc2cnccc12)N1CCCNCC1 | 88 (inactive) |
| Brc1c(NC2=NCCN2)ccc2nccnc12 | 90.2 (inactive) |
| CC(C)(C)n1nc(-c2ccc(Cl)cc2)c2c(N)ncnc21 | 99.8 (inactive) |
| CCCCCCCCCCCCCCCCCCCCC(=O)O [Heneicosanoic acid] | 98.5 (inactive) |
| CN1C(CC(=O)c2ccccc2)CCCC1CC(O)c1ccccc1.Cl (stereo not drawn) | 102 (inactive) |
| Cc1ccc(C(=CCN2CCCC2)c2ccccn2)cc1.Cl [Trans-triprolidine.HCl] | 99 (inactive) |
| COc1cc2c(Nc3ccc(Br)cc3F)ncnc2cc1OCC1CCN(C)CC1 [Vandetanib] | 108 (inactive) |
| Cn1c(=O)c(-c2c(Cl)cccc2Cl)cc2cnc(Nc3ccc(N4CCOCC4)cc3)nc21 | 154 (active) |
| CC(=O)OCC(=O)NCCCOc1cccc(CN2CCCCC2)c1.Cl [Roxatidine acetate.HCl] | 103 (inactive) |
| O=C(NCCO)c1cc(C(=O)NCCO)cc(C(=O)NCCO)c1 | 95.2 (inactive) |
| CC(=O)C1(O)CCC2C3CCC4=CC(=O)CCC4(C)C3CCC21C (stereo not drawn) [17alpha-hydroxyprogesterone] | 99 (inactive) |
| CC(COc1ccccc1)N(CCCl)Cc1ccccc1.Cl (stereo not drawn) [Phenoxybenzamine.HCl] | 97.7 (inactive) |
| CCCCCCCCC=CCCCCCCCCCCCCC(=O)O [14(Z)-Tricosenoic acid] | 100 (inactive) |
| Cl.c1ccc2c(c1)CCCC2C1=NCCN1 (stereo not drawn) [Tetrahydrozoline hydrochloride] | 89.8 (inactive) |

| SMILES | H1.0 immunofluorescence intensity |
| --- | --- |
| Nc1ccn(C2CCC(CO)O2)c(=O)n1 (stereo not drawn) [2',3'-dideoxycytidine] | 89.2 (inactive) |
| CCN(CC)CC#CCOC(=O)C(O)(c1ccccc1)C1CCCCC1.Cl (stereo not drawn) [Oxybutynin Chloride] | 94.5 (inactive) |
| CCN(CC)CCOc1ccc(C(=C(Cl)c2ccccc2)c2ccccc2)cc1 [Clomiphene] | 98 (inactive) |
| NCC(O)c1ccc(O)c(O)c1.O=C(O)C(O)C(O)C(=O)O (stereo not drawn) [L(-)-Norepinephrine bitartrate] | 95.8 (inactive) |
| Fc1ccc(-c2nc3n(c2-c2ccncc2)CCS3)cc1 | 92.3 (inactive) |
| Cc1ccc(OCCSc2ncccn2)c(Br)c1 [2-{[2-(2-bromo-4-methylphenoxy)ethyl]sulfanyl}pyrimidine] | 94 (inactive) |
| COc1ccccc1N1CCN(CCCNc2c(C)c(=O)n(C)c(=O)n2C)CC1 [Urapidil, 5-Methyl-] | 96.7 (inactive) |
| CCOC(=O)CCNc1cc(N2CCc3ccccc3CC2)nc(-c2ccccn2)n1 | 171 (active) |
| CCCCCCCCC=CCCCCCCCCCCCC(=O)O [13(Z)-Docosenoic acid] | 95.2 (inactive) |
| O=c1cc(-c2cccc3c2Sc2ccccc2S3)oc(N2CCOCC2)c1 [ATM Kinase Inhibitor] | 98.4 (inactive) |
| O=C1c2c(O)ccc(O)c2C(=O)c2c(NCCNCCO)ccc(NCCNCCO)c21 [Mitoxantrone] | 2090 (active) |
| CC1(C)OC2CC(=O)OCC23C1CC(=O)C1(C)C3CCC2(C)C(c3ccoc3)OC(=O)C3OC321 (stereo not drawn) [Limonin] | 92.2 (inactive) |
| CCCCCCCCCCCCCCCC(O)C(N)CO (racemic) [DL-Dihydrosphingosine] | 96.2 (inactive) |
| CCCNCC(O)COc1ccccc1C(=O)CCc1ccccc1 (stereo not drawn) [Propafenone] | 92.6 (inactive) |
| O=C1NCN(c2ccccc2)C12CCN(CCCC(c1ccc(F)cc1)c1ccc(F)cc1)CC2 [Fluspirilene] | 106 (inactive) |
| CC(C)Cn1cnc2c(N)nc3ccccc3c21 [Imiquimod] | 95.3 (inactive) |
| Cl.Cl.O=S(=O)(NCCNCC=Cc1ccc(Br)cc1)c1cccc2cnccc12 [H-89, Dihydrochloride] | 92.7 (inactive) |
| CC1=NN(c2ccccc2)C(=O)C1 | 93.5 (inactive) |
| COc1cc(C(=O)OC2CC(C)=CCCC(C)=CC(O)C2C(C)C)ccc1O (stereo not drawn) [Tschimganidin] | 96.2 (inactive) |
